In ChEMBL document CHEMBL1201862, “PubChem BioAssay data set” (2004):
The campaign covered roughly 390,000 compounds. About 1,400 (0.36%) were called active. Not shown: some 2% with an inconclusive outcome. This is one part of a sample in which actives are shown more often than they occur. No cut-off for these calls is given here.

These molecules were tested against Flap endonuclease 1 (Homo sapiens) (UniProt P39748) (assay: qHTS Assay for the Inhibitors of Human Flap endonuclease 1 (FEN1). [Related pubchem assays (depositor defined):AID488813]).
Assay type: functional

Flap endonuclease 1 (Homo sapiens), sequence (P39748 whole entry): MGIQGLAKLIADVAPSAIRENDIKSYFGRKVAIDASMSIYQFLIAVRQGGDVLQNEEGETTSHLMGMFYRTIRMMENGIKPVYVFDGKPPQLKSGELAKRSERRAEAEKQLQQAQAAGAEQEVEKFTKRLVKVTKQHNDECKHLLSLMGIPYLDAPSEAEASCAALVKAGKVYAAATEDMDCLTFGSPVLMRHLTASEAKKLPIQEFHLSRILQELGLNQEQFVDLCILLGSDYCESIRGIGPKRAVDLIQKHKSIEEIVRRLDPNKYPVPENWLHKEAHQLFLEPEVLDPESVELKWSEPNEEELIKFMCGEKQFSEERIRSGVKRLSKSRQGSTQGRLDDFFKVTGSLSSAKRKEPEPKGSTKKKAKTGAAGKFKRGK

| SMILES | Potency |
| --- | --- |
| CC(=O)c1ccc(NC(=O)NNS(=O)(=O)c2ccc([N+](=O)[O-])cc2)cc1 | inactive |
| CCOC(=O)CN1C(=O)N[C@@H](c2cccc(C(F)(F)F)c2)C(C(=O)OC)=C1C | inactive |
| NCC(O)c1ccc(O)c(O)c1 (stereo not drawn) | 2990 nM (active) |
| CC(N)(Cc1ccc(O)c(O)c1)C(=O)O (stereo not drawn) | 2380 nM (active) |
| Nc1nc2ccc(OC(F)(F)F)cc2s1 | inactive |
| Cc1ccc(C)c(NC(=O)CN(C)C(=O)C2COc3ccccc3O2)c1 (stereo not drawn) | inactive |
| C=CCN1C2CCCC1CC(N=C(S)Nc1cccc(OC)c1)C2 (stereo not drawn) | inactive |
| ICCCCN1C=S(CI)c2ccccc21 (stereo not drawn) | 50100 nM (active) |
